# According to PubChem BioAssay:
# Activity calls are given as the source filed them.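 The calls were made as follows, unless noted: active = visually confirmed hit in the image check and inhibition above 20%; inconclusive = visually confirmed hit but inhibition not above 20%; inactive = no visual hit in the image check.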
# Columns and labels:
# [1] = inhibitors of TNFa-induced NFkB p65 translocation, primary screen, imaging, HUVEC, MLSMR starter and 10KST1 sets (AID 438;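 active = inhibition above 20% together with a positive visual image hit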;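 also: compound added about 3h40 before a 20 min TNFalpha stimulation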;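 as to inhibition: signal is the nuclear over cytoplasmic p65 intensity ratio per well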); conditions: HUVEC TNFa-induced p65 nuclear translocation; cell count: measured here: nuclei count (cytotoxicity indicator), at 2.08 µM; inhibition: at 2 µM, stronger effect = higher value, 0% TNFa-plus-vehicle, 100% no-TNFa wells
# [2] = reduction of polyQ htt aggregates in cells – imaging, exon1htt(103Q)mCFP cells, high-content imaging, primary screen (AID 483;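 active = visual image review flags a hit and inhibition of aggregation exceeds 20%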;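 also: compound exposure lasted 3 days before fixation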;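 as to nuclei count: percent of the per-plate median nuclei count of sample wells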); conditions: exon1htt(103Q)mCFP cell line, aggregate imaging, at 2 µM; inhibition of aggregation: stronger effect = higher value; nuclei count: measured here: cell count, toxicity
# [3] = endothelial E-selectin expression blockers – imaging, HUVEC, immunofluorescence, MLSMR starter and 10KST1 sets, primary screen (AID 487); conditions: HUVEC TNFalpha-induced E-selectin immunofluorescence imaging, at 2 µM; inhibition: stronger effect = higher value; nuclei count: measured here: cell number, toxicity;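 as to inhibition: signal is fraction of cell area covered by stained E-selectin grains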;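 as to nuclei count: 100% = median nuclei count of all wells on the same plate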
# [4] = target: Voltage-gated potassium channel subunit beta-2 (Rattus norvegicus) (UniProt P62483); assay: inhibitors of rat Kvbeta2 reductase activity – biochemical, NADPH fluorescence, primary screen (AID 622;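 active = fluorescence slope higher than the sample average by over 3 SD, cut at about -0.22 in these data, passing the limit was not always enough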;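 also: slope of raw intensity against log time taken from 70 to 1610 s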); conditions: recombinant KvBeta, 4-cyanobenzaldehyde reduction, at 10 µM, stronger effect = higher value
# Sequence of Voltage-gated potassium channel subunit beta-2 (Rattus norvegicus) (P62483 whole entry, looked up): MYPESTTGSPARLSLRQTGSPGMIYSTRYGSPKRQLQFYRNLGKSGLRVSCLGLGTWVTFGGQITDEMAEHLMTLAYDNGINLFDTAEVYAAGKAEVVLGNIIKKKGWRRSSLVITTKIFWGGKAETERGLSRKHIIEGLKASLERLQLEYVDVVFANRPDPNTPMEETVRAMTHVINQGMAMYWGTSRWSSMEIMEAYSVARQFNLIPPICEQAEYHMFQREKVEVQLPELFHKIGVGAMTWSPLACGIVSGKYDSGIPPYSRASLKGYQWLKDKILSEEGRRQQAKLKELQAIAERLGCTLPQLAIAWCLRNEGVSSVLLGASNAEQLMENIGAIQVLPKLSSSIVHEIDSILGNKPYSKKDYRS
# [5] = target: Voltage-gated potassium channel subunit beta-2 (Rattus norvegicus) (UniProt P62483); assay: enhancers of rat Kvbeta2 NADPH turnover – biochemical, NADPH fluorescence, primary screen (AID 623;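 active = NADPH fluorescence slope more negative than the mean of all samples by about 3 SD, 99.7% confidence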;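 also: fluorescence intensity change per second fitted from 20 to 320 s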); conditions: Recombinant KvBeta, NADPH fluorescence decrease slope, 10 min; at 10 µM; stronger effect = lower value
# [6] = target: Alpha-2C adrenergic receptor (Homo sapiens) (UniProt P18825); assay: compounds altering alpha2C-coupled GIRK flux – cell-based, HEK293 alpha2C/GIRK1/2, thallium flux, primary screen (AID 624;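 active = fluorescence slope after compound addition differing from the mean of all screened samples at 99.7% confidence, in either direction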;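 also: slope of fluorescence ratio to pre-addition baseline per second over 15 to 24 s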); conditions: thallium flux BTC fluorescence, at 10 µM, actives lie on both sides
# Sequence of Alpha-2C adrenergic receptor (Homo sapiens) (P18825 whole entry, looked up): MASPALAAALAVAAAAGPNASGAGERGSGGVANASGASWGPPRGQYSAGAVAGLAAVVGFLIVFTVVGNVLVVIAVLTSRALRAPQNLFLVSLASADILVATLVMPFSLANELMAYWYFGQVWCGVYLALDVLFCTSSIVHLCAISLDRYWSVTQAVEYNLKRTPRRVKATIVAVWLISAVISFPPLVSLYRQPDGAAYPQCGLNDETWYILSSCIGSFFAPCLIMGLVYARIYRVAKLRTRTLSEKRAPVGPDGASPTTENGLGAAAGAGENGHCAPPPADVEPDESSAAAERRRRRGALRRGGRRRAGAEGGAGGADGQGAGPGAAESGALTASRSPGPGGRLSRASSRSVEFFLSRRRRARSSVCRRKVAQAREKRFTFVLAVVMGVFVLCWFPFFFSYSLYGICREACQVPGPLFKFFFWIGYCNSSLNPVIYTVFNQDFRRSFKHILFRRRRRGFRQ
# [7] = blockers of RIG-like receptor reporter activation – cell-based, Sendai virus stimulus, luciferase, 10K MLSCN set, TLR/RLR signaling modifier project, primary screen (AID 602276;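 active = inhibition at or above 50% at 10 µM; inactive = inhibition below 50%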;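 also: firefly luciferase from ISG56 promoter only with Renilla not read in this screen; 0% = Sendai virus plus DMSO and 100% = medium plus DMSO without virus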); conditions: HEK293 RL24 IRF3 luciferase reporter, at 10 µM, stronger effect = higher value
# [8] = TLR3 IRF3 reporter activation blockers – cell-based, poly I:C stimulus, luciferase, 10K MLSCN set, primary screen (AID 602277;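 active = inhibition of the reporter signal at or above 50%; inactive = inhibition below 50%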); conditions: HEK293-TLR3 RL24 IRF3 luciferase reporter, at 10 µM, stronger effect = higher value
SMILES,cell count [1],inhibition [1],inhibition of aggregation [2],nuclei count [2] [%],inhibition [3],nuclei count [3] [%],fluorescence slope [4],NADPH fluorescence slope [5],slope [6],inhibition [7],inhibition [8]
Cc1occc1-c1nnc(SCC(=O)N2CCc3ccccc32)o1,679,-1.9% (inactive),2.9% (inactive),73.2,-7.2% (inactive),106,-0.478 (inactive),2.9e-05 (inactive),0.00881 (inactive),5.8% (inactive),5.93% (inactive)
CC(C)Oc1ccc(N2CC(C(=O)Nc3ccccc3F)CC2=O)cc1 (centres undefined),804,3.6% (inactive),-2% (inactive),103,-110% (inactive),128,-0.438 (inactive),6.3e-06 (inactive),0.00384 (inactive),4.3% (inactive),37.6% (inactive)
COc1ccc(S(=O)(=O)N2CN(Cc3ccco3)c3nc4ccccc4nc32)cc1,600,-3.6% (inactive),-1.4% (inactive),82.9,-118% (inactive),134,-0.605 (inactive),-1.5e-05 (inactive),0.00619 (inactive),10.9% (inactive),20% (inactive)
Cc1cc(O)c(-c2cc(C(=O)Nc3ccc(S(=O)(=O)N4CCOCC4)cc3)[nH]n2)cc1C,499,5.8% (inactive),-6.9% (inactive),100,-62.7% (inactive),153,-0.584 (inactive),-1.4e-05 (inactive),0.00629 (inactive),-12.1% (inactive),-24.7% (inactive)
CC1CCCCC1NC(=O)CCCc1nc2ccccc2c(=O)[nH]1 (centres undefined),364,-2.1% (inactive),5.3% (inactive),87.7,-11.1% (inactive),79.6,-0.618 (inactive),-2.3e-05 (inactive),0.00379 (inactive),7.71% (inactive),17.2% (inactive)
O=C(O)c1cc(Cl)c(Cl)cc1C(=O)N1CCCC1,291,0% (inactive),14.8% (inactive),88.1,7% (inactive),104,-0.311 (inactive),4.1e-07 (inactive),0.00644 (inactive),9.27% (inactive),22.8% (inactive)
CCOc1ccc(-c2nc(N)ncc2-c2ccccc2)c(O)c1,399,2% (inactive),-4.3% (inactive),114,-32.6% (inactive),67.7,-0.581 (inactive),-3.6e-05 (inactive),0.00545 (inactive),-1.82% (inactive),-1.28% (inactive)
CC1=C(n2nnc3ccccc32)C(c2ccccc2)C(C#N)=C(N)O1 (centres undefined),424,1.5% (inactive),13.7% (inactive),90.7,27.5% (inactive),113,-0.364 (inactive),-0.00012 (inactive),0.00512 (inactive),17.5% (inactive),32% (inactive)
N#Cc1cc2c(nc1SCC(=O)Nc1sc3c(c1C#N)CCC3)CCCCC2,606,5.3% (inactive),-0.2% (inactive),103,32.4% (inactive),104,-0.323 (inactive),-4.1e-05 (inactive),0.00575 (inactive),1.89% (inactive),-0.19% (inactive)
CC(C)CCN1CC(C(=O)NCc2ccccc2)CC1=O (centres undefined),538,2.2% (inactive),2.7% (inactive),121,-57.7% (inactive),108,-0.288 (inactive),-1.6e-05 (inactive),0.00611 (inactive),30.7% (inactive),14.3% (inactive)
COc1ccc(-c2cc3ccc(OCc4nn[nH]n4)cc3oc2=O)cc1,399,-17.5% (inactive),5.4% (inactive),81.6,-24.5% (inactive),84.5,-0.00551 (active),1.1e-06 (inactive),0.00437 (inactive),8.69% (inactive),-13% (inactive)
O=C(Nc1cnn(Cc2ccc(Cl)cc2Cl)c1)c1noc2c1CCCC2,510,-7.6% (inactive),33.3% (active),57.6,-22.8% (inactive),99.5,-0.569 (inactive),-2.6e-05 (inactive),0.00522 (inactive),-3.18% (inactive),-25.5% (inactive)
Nn1c(SCc2csc(-c3ccccc3)n2)nnc1-c1cccs1,387,-14% (inactive),-10.8% (inactive),93.3,-37.9% (inactive),116,-0.454 (inactive),-7.1e-06 (inactive),0.00728 (inactive),31% (inactive),30.9% (inactive)
N#Cc1c2n(c(=O)[nH]c1=O)CCCCC2,270,14.4% (inactive),18.2% (inactive),113,16.1% (inactive),110,-0.5 (inactive),-0.000252 (inactive),0.00665 (inactive),-7.37% (inactive),0.231% (inactive)
